The list is not random: actives were taken first. Their share in the collection is about 1.4%.
AID504770 – growth inhibitors of E. coli YBA685 in a screen for V. cholerae RctB (chromosome II replication) inhibitors. E. coli YBA685 rctB-dependent plasmid, OD600 growth, 3 h; active compounds read low. hit rate 0.27% among 130,000. z-score (test concentration not listed); in the data active = z-score below about -2, passing the limit was not always enough
Mtb MbtI inh – inhibitors of Mycobacterium tuberculosis siderophore enzyme MbtI; P9WFX0; purified MbtI enzyme, fluorescence intensity read-out; inhibition, % (no concentration beside the values); hit rate 0.89% among 100,000; AID 493033; in the data active = inhibition mostly above about 56%, no sharp cut-off; inactive = mostly below about 77%
Mtb MenB inh – blocks the Mycobacterium tuberculosis MenB enzyme | P9WNP5 | inhibition, % (concentration not given with the values) | hit rate 0.43% among 100,000 | MenB enzyme assay, absorbance read-out; in the data active = inhibition above about 21%, passing the limit was not always enough
Target sequence (P9WNP5 whole entry, looked up): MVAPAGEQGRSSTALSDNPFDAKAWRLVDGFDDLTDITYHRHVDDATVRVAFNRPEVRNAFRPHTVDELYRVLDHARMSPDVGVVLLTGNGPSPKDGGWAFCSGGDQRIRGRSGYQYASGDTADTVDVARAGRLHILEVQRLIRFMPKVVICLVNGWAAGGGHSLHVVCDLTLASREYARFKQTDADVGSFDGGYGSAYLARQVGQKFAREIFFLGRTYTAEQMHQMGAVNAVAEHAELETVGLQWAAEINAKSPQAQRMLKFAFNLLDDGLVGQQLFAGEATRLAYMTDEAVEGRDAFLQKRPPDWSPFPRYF
Polio RdRp inh – poliovirus RNA polymerase inhibition; poliovirus polymerase elongation, fluorescence polarization; active compounds read low; % elongation, % (compound at 16.7 µg/mL); hit rate 0.66% among 150,000; AID 588519; in the data active = % elongation below about 90%
An asterisk follows results filed as active; / = not tested or not shown.

SMILES	AID504770	Mtb MbtI inh	Mtb MenB inh	Polio RdRp inh
CS(=O)(=O)N1CCCc2cc(C(=O)N(CC(=O)Nc3ccccc3C(F)(F)F)Cc3ccco3)ccc21	0.3	-6	-2	102
NNC(=O)COc1ccc(Cl)cc1Cl	3.6	6	-11	104
N#Cc1ccccc1CN1C(=O)c2cccc3cccc1c23	-0.75	10	-24	102
CCOC(=O)c1ccc(-n2c(N)c(C(=O)N3CCCC3)sc2=S)cc1	-1.1	93*	-25	99
CCOc1cc(C(C#N)N2CCOCC2)ccc1OC (stereo not drawn)	-0.8	/	/	/
NC(=O)c1ccccc1NCC(=O)c1ccc(Cl)cc1	-2.2*	/	/	/
N/C(=N\OC(=O)c1ccc2nsnc2c1)c1nonc1N	-0.35	-1	6	102
Cn1c(=S)[nH]c2cc(S(N)(=O)=O)ccc21	0.25	67	-9	90*
c1ccc2[nH]c(SN3CCCCC3)nc2c1	0.1	97*	-8	100
COc1ccc(NC(=O)c2ccco2)cc1NC(=S)NC(=O)Cc1ccccc1	0.65	-4	-20	100
CN1CCN(S(=O)(=O)c2ccccc2C(F)(F)F)CC1	-0.3	4	-13	89*
COc1ccc(-c2cc(OC(=O)c3ccco3)cc3sc(=O)oc23)cc1	-0.15	8	5	101
O=C(NC1(O)C(=O)c2ccccc2C1=O)c1ccccn1	0.6	-8	-10	54*
CN(C)CCN(C(=O)c1ccco1)c1nc2cc3c(cc2s1)OCO3	0.15	-2	7	102
Cc1cc(C)n(C(=O)c2cccs2)n1	0.4	1	5	103
Cn1ccnc1P(=O)(O)c1ccccc1	0.65	6	-2	88*
CCN(CC)S(=O)(=O)c1ccc(C(=O)Nc2ccccc2Cl)cc1	0.9	0	/	103
Oc1cccc(-c2nc(-c3ccccc3)c3ccccn23)c1	1.2	5	/	89*
Cc1nn(-c2ccccc2)cc1/C=N/n1c(-c2ccncc2)n[nH]c1=S	-0.45	51*	-18	103
CC(C)N(CC(=O)c1cccs1)Cc1ccccc1	1.4	100*	-8	98
O=C(Cc1ccsc1)Oc1ccc2c(c1)OCO2	-0.55	-1	2	99
Cc1nnc2n1NC(c1ccc(Cl)cc1)C(C(=O)N1CCCCCC1)S2 (stereo not drawn)	0.05	-10	9	100
Cc1n[nH]c(=S)n1CC1CCCO1 (stereo not drawn)	-0.1	-6	-16	103
Cc1onc(-c2ccccc2)c1C(=O)OCC(=O)c1ccc2[nH]c(=O)[nH]c2c1	-0.8	2	-18	76*
COc1ccc(N2C(=O)CC(Sc3nc4ccccc4c(=O)n3CCO)C2=O)cc1 (stereo not drawn)	-2.1*	100	-15	107
SMILES	AID504770	Mtb MbtI inh	Mtb MenB inh	Polio RdRp inh
O=C(CNc1ccc2c(c1)oc1ccccc12)c1ccc2c(c1)OCO2	2.5	-74	-28	103
COc1ccc(C(=S)N2CCCCC2)cc1OC	0.05	82*	-37	98
O=C(O)CCSC1CC(=O)N(c2ccc(F)cc2)C1=O (stereo not drawn)	-0.15	-3	4	100
Cc1ccc(C(=O)NC2(O)C(=O)c3ccccc3C2=O)cc1C	-1.6	/	/	/
CC(C)(C)C1CCc2onc(C(=O)Nc3sc4c(c3C(N)=O)CCCC4)c2C1 (stereo not drawn)	/	/	/	79*
CCN(C(=O)Nc1cccc(Cl)c1)c1ccccc1	-0.3	-7	-13	100
O=C1C=C(Nc2ccc(F)c(C(F)(F)F)c2)c2ccccc2C1=O	2.5	/	-4	62*
CSc1scc2c1C(=O)/C(=C/N(C)C)CC2	0.25	21	-25	63*
CCCCN(C)Cc1cccc(OC)c1OC	-0.4	-8	-11	102
Fc1ccc(-c2nnc(Cl)c3ccccc23)cc1F	1.4	1	/	100
CCc1c(C)sc(NC(=S)NCc2ccco2)c1C(=O)OC	0.65	33	-34	99
C=CCn1c(Cc2ccc(OC)c(Cl)c2)n[nH]c1=S	1.8	91*	-20	103
CSc1ncc(/C=C2/C(=O)NC(=O)N(C3CCCCC3)C2=O)cn1	-0.3	71*	-38	100
CCN(CC)CCNc1nc2c(c(=O)n(C)c(=O)n2C)n1Cc1ccc(F)cc1	0.1	-1	/	/
Cc1c(Cl)cccc1NC(=O)c1ccc(N2C(=O)c3ccccc3C2=O)cc1	0.55	3	0	104
N=C1/C(=C2\NC(c3ccc(Br)cc3)=CS2)CC(=O)N1C1CC1	-0.4	91*	-31	113
C=CCC1Cc2ccccc2C(C)N1 (stereo not drawn)	0.6	4	/	/
Cc1ccccc1OCC(=O)Nc1cccc(-c2nnc(-c3ccco3)o2)c1	-0.45	107	-38	102
CNc1ccc(O)cc1	1.1	101*	/	59*
O=C(NC1=NCCS1)c1cc2c(s1)CCC2	-2.4*	2	/	103
Cc1ccc(C(=O)Sc2nnc3ccccn23)cc1	0.95	60	/	101
CC1=C(C(=O)OC2CCCCC2)C(c2ccco2)C2=C(CC(c3ccc(F)cc3)CC2=O)N1 (stereo not drawn)	-0.6	181	-4	100

Screening results: PubChem BioAssay, ICCB-Longwood Screening Facility, Harvard Medical School
